Source: PubChem (National Center for Advancing Translational Sciences (NCATS))
TDP1 cell noCPT: qHTS for Inhibitors of human tyrosyl-DNA phosphodiesterase 1 (TDP1): qHTS in cells in absence of CPT; DT40 Tdp1-/- hTDP1 cells, no CPT, ATP luminescence, 48 h; hit rate 15% among 420,000; Potency, µM (top dose mostly 46.2 µM), without a hit: top-dose activity change, negative = growth inhibition, hits mostly inhibitors; note: potency is the fitted concentration of half-maximal effect; % is set by controls: 0 for no effect and ±100 for the full control effect; nearly all actives have a fitted effect of over 55% in size
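A cellular qHTS used chicken DT40 cells lacking endogenous Tdp1 but carrying stably transfected human TDP1. Compounds were applied without camptothecin, and cell growth kinetics were judged by ATP-dependent luminescence after ≥48 hr.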
DT40 TDP1 CPT: growth inhibition of DT40 Tdp1-/-;hTDP1 cells with camptothecin (screen for TDP1 inhibitors). chicken DT40 Tdp1-/-;hTDP1 cells + 20 nM CPT, ATP luminescence, 48 h. Potency, µM (doses to about 46.2 µM), for inactives: at the top dose activity change, negative = growth inhibition, actives largely listed as inhibitors. hit rate 12% among 420,000. AID 686979; note: potency is the fitted concentration of half-maximal effect; % is set by controls: 0 for no effect and ±100 for the full control effect; nearly all actives have a fitted effect of over 55% in size
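Chicken DT40 Tdp1-/- cells complemented with human TDP1, 400 cells/well, exposed to compounds plus 20 nM camptothecin for at least 48 h at 37 C; viability read as ATP content by CellTiter-Glo luminescence.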
MCF10A rerep: inducers of DNA re-replication in MCF 10A breast cells; MCF 10A DNA re-replication, Hoechst nuclear intensity, 48 h; Potency, µM (top dose mostly 46.1 µM), without a hit: top-dose activity, positive = re-replication, most hits filed as activators; hit rate 2.9% among 350,000; note: potency is the fitted concentration of half-maximal effect; % of control where 0% means no effect; nearly all actives have a fitted effect of over 50% in size
BCR signal inh: chronic active BCR signaling inhibition | hit rate 0.05% among 340,000 | Potency, µM (highest dose often 46.1 µM), for the others: at the highest dose activity change, negative = inhibition, hits mostly inhibitors | ABC-DLBCL IkBa-CBG/CBR reporter, luminescence ratio, 4 h | AID 493014; active = well fitted inhibition curve with a large enough effect in the signal ratio, with a control signal flat, not every such curve was filed as active; inconclusive = small, poorly fitted or top-dose-only effect, or effect the other way, or a change in a side signal; the % refers to the signal ratio;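 note: potency is the fitted concentration of half-maximal effect; plate controls were basal doxycycline-induced cells for no effect and cells given 10 µM MG132 for full effect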
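TMD8 ABC-DLBCL cells carrying doxycycline-inducible green luciferase fused to IkappaBalpha plus unfused red luciferase were exposed to compounds (up to 46 uM) for 4 hrs at 37C. Activity came from the overlap-corrected green/red luminescence ratio.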
IL1B secr inh: inhibitors of inflammasome signaling (IL-1 beta secretion) | THP-1 LPS/ATP IL-1B secretion, AlphaLISA, 16 h; stronger effect = lower value | activity change, % at 57.5 µM | hit rate 4.7% among 360,000; in the data active = activity change below about -50%; inconclusive = mostly about -30% to -49%; note: % is set by controls: 0 for no effect and ±100 for the full control effect
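THP-1 cells pretreated 1 hr with compounds (up to 57.5 uM final), then stimulated with LPS (250 ng/mL final) plus ATP (1.25 mM final); secreted IL-1B measured by AlphaLISA after 16 hr, decreased signal indicating inhibition.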
SW480 rereplic: DNA re-replication induction in SW480 cells | hit rate 1.8% among 340,000 | SW480 DNA re-replication, Hoechst DNA content imaging, 48 h | Potency, µM (top dose mostly 46.1 µM), for inactives: at the highest dose re-replication activation, actives largely listed as activators; note: potency is the fitted concentration of half-maximal effect; % of control where 0% means no effect; nearly all actives have a fitted effect of over 55% in size
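Hoechst fluorescence of nuclei (405 nm excitation, 500-530 nm emission) measured by plate-scanning imager after 48 hr compound exposure at 37 C; re-replication scored as increased number of nuclei with elevated intensity.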
An asterisk follows results filed as active; u = inconclusive; x = no result given; [ ] = another dose, or the depositor's remark. Compounds with a hit are over-represented: about 19% of the library has one in this group of screens. Unless noted, calls come from the whole dose curve; as a rule, active = well fitted curve in the direction sought with a large enough effect; inconclusive = small, poorly fitted or top-dose-only effect, or another doubt; inactive = no such curve, though single readings can be large; an effect the other way counts as inactive or inconclusive.

SMILES | TDP1 cell noCPT | DT40 TDP1 CPT | MCF10A rerep | BCR signal inh | IL1B secr inh | SW480 rereplic
COc1ccccc1CN(C)CC(=O)Nc1ccc(Cl)cc1F | u | u | 1.2µM* | -13% | 0 | -60%
Cc1cc(=O)oc2c(C(=O)/C=C/c3ccccc3)c(O)ccc12 | u | 4% | u | 13% | 10 | -2%
COc1ccc(CSc2ccc(S(=O)(=O)N3CCCC3)cn2)cc1F | 16µM* | 23µM* | x | x | -13 | x
O=C(Cc1nc2ccccc2[nH]c1=O)c1ccccc1 | -18% | -6% | 21µM* | u | -72* | 29%
Cc1cccc(C2C=C(c3ccc(C)c(C)c3)Nc3nnnn32)c1 (configuration not stated) | 2.6µM* | 2.6µM* | x | -10% | x | x
O=C(N/N=C/c1sc(N2CCOCC2)nc1-c1ccccc1)c1ccccc1O | u | -29% | u | u | 10 | u
OC[C@H]1O[C@@H](c2nc(-c3ccccc3Br)no2)[C@H](O)[C@@H](O)[C@H]1O | 2% | -10% | x | x | 20 | x
CC1CCc2c(sc3ncnc(SCC(=O)N(C)C4CCS(=O)(=O)C4)c23)C1 (configuration not stated) | 18µM* | u | 2% | -4% | -16 | 14%
CC(CCN1C(Nc2ccccc2)=NC[C@@H]1Cc1ccccc1)c1ccccc1 (some centres not stated) | 18µM* | u | 18% | -11% | -23 | 0%
Cc1csc(NC(=O)CSc2nc(C(C)C)nc3ccccc23)n1 | 12µM* | u | 18µM* | u | -96* | 26%
CCC(=O)N1CCC1(C)C(=O)Nc1ncc(C)s1 (configuration not stated) | -3% | -20% | x | x | 7 | x
Cc1ccc(CSc2nnc(CNc3ccc(F)cc3)o2)cc1 | -22% | 3% | -3% | -4% | -12 | 11%
CCOC(=O)c1cnn2c(C(F)(F)F)cc(-c3ccccc3)nc12 | -27% | u | -4% | 6% | -2 | 0%
Cc1c(C(=O)N2CCN(c3ccccn3)CC2)oc2c1C(=O)CC(C)(C)C2 | u | u | -1% | 2% | 10 | -16%
CC(=O)c1cccc(NC(=O)COc2ccccc2)c1 | 8% | u | 8% | u | -15 | -10%
CCn1c(SCC(=O)Nc2cccc(OC)c2)nc2c(c1=O)SCC2 | 7% | 4% | 1% | -7% | 9 | -77%
Cc1cccc(NS(=O)(=O)c2cn(C)c(=O)n(C)c2=O)c1C | 0% | 0% | 2% | 2% | 3 | -2%
CCCCc1c(-c2ccccc2OC)ncn1Cc1cccc(-c2ccccc2)c1 | 6.5µM* | 12µM* | x | x | -98* | x
COc1cc(-c2nc(-c3ccccc3)c(-c3cc([N+](=O)[O-])ccc3C)[nH]2)cc(OC)c1OC | 16µM* | 18µM* | u | u | 14 | 1%
CCc1nc2ccc(C(=O)Nc3cccc(OCC(=O)N(C)C)c3)cn2c1N(C)C(=O)c1ccncc1 | 0% | 12% | x | x | 11 | x
Cc1cccc(-c2noc(CN(C(=O)/C=C/c3ccccc3Cl)C(C)C)n2)c1 | u | 18µM* | u | -6% | -10 | 1%
CCc1nc2ccc(C(=O)Nc3cccc(OC)c3)cn2c1N(CC)CCOC | 18µM* | 13µM* | x | x | -17 | x
COc1cccc(C2N=C(c3ccccc3C)NO2)c1OC (configuration not stated) | 0% | 3% | -1% | 1% | -6 | 1%
CCCCOc1ccc(C(=O)N2CCC(c3nc4ccccc4o3)CC2)cc1 | 13µM* | u | x | x | x | x
CCC(=O)NNC(=S)NC(=O)c1ccc(C)cc1 | 10µM* | u | 4% | 11% | -61* | 9%
SMILES | TDP1 cell noCPT | DT40 TDP1 CPT | MCF10A rerep | BCR signal inh | IL1B secr inh | SW480 rereplic
CCCC(=O)Nc1ccc2oc(-c3ccc(OC)c(Br)c3)nc2c1 | -20% | u | 18µM* | -2% | -2 | u
CCOCCCNCC(=O)NC1(C)C2CCC(C2)C1(C)C (configuration not stated) | -14% | u | 3% | 13% | -20 | -1%
CCCCNC(=O)C1CCC(CNS(=O)(=O)c2ccc(Cl)cc2)CC1 (configuration not stated) | -10% | -11% | x | -1% | x | x
CCOC(=O)COc1ccc(Br)cc1/C=C1\SC(N)=NC1=O | u | -4% | 5% | -5% | -5 | 0%
COc1ccc(C(=O)Oc2ccc(C(=S)N3CCCC3)cc2)cc1OC | x | x | x | 2% | x | x
COc1ccc(-c2c(C(=O)c3ccc(Br)cc3)[nH]c(N)c2C(=O)c2ccccc2)cc1OC | 21µM* | u | x | x | 10 | x
COC(=O)c1ccc(-c2cc3onc(-c4ccccc4)c3c(=O)n2C)cc1 | u | 23µM* | u | u | 10 | -13%
Cn1c2c(c(=O)[nH]c1=O)C(c1cccc(O)c1)C1=C(N2)c2ccccc2C1=O (configuration not stated) | 8.2µM* | 7.3µM* | u | 6% | 19 | 10µM*
Cn1c(=O)c2c(-c3ccccc3)n(-c3ccccc3S)cc2n(C)c1=O | 8% | 1% | x | x | 2 | x
COc1ccc(S(=O)(=O)N(C)C[C@@H]2Oc3cc(C#CC4CCCCC4)ccc3S(=O)(=O)N([C@@H](C)CO)C[C@@H]2C)cc1 | 18µM* | 18µM* | x | x | -52* | x
Cc1cccc(N2CCN(C(=O)N3CCOCC3)CC2)c1C | 21µM* | u | u | -5% | 60 | 16µM*
Cc1cc(=O)[nH]c2nnc(SCC(N)=O)n12 | 7% | 0% | x | -26% | x | x
Cc1cc(C)cc(NC(=O)C2CCN(S(=O)(=O)c3ccc4c(c3)NC(=O)C(C)S4)CC2)c1 (configuration not stated) | -24% | u | 18% | u | u | -27%
O=C(NCc1ccco1)/C(=C/c1ccc(Br)cc1)NC(=O)c1ccco1 | 4% | -18% | 7% | 0% | 17 | 26%
C=CCN(CC=C)C(=O)C(=O)c1cc(C)n(-c2ccc([N+](=O)[O-])cc2)c1C | 15µM* | u | -7% | 4% | 10 | -7%
Cc1ccc(NC(=O)COC(=O)C(NS(=O)(=O)c2ccc(Cl)cc2)C(C)O)cc1C (configuration not stated) | u | 26µM* | 4% | u | u | -33%
O=S(=O)(CCN1CCSCC1)c1ccc(Cl)cc1 | 7% | 5% | u | -8% | -73* | u
CCN1CCN(c2ncc3c(n2)CCN(Cc2cc(F)cc(F)c2)C3)CC1 | 15µM* | 15µM* | x | x | x | x
